Pf growth 96h = P. falciparum growth inhibition at 96 hour, primary screen for plastid delayed-death inhibitors; P. falciparum luciferase reporter growth, 96 h; actives 6.9% (n = 320,000); Potency, µM (titrated, usually from 28.7 µM), inactives show at the highest dose activity change, negative = inhibition, actives largely listed as inhibitors; note: potency is the fitted concentration of half-maximal effect; % is set by controls: 0 for no effect and ±100 for the full control effect
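P. falciparum expressing integrated firefly luciferase grown in erythrocytes (2% hematocrit, 0.05% parasitemia final) with compounds for 96 hours at 37 C, 5% CO2. Growth inhibition read as loss of luminescence after adding luciferase detection reagent.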
CHX counter = counter-screen for Shiga toxin inhibitors: cycloheximide protein synthesis inhibition; actives 12% (n = 300,000); max response, %; cell reporter, cycloheximide protein synthesis inhibition counterscreen; AID 2314; in the data active = max response mostly above about 13%, no sharp cut-off; inactive = mostly below about 14%; note: read at 38.3 µM for the half of the compounds with a filed dose; 0% is about no effect
Pf growth 48h = inhibits P. falciparum growth in the first generation, 48 h. P. falciparum luciferase growth in erythrocytes, 48 h. Potency, µM (top dose mostly 28.7 µM), without a hit: top-dose activity change, negative = inhibition, hits mostly inhibitors. actives 5.9% (n = 310,000); note: potency is the fitted concentration of half-maximal effect; % is set by controls: 0 for no effect and ±100 for the full control effect
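Erythrocytes infected with P. falciparum carrying an integrated firefly luciferase reporter (2% hematocrit, 0.1% parasitemia final) were exposed to compounds in RPMI 1640 with 0.5% Albumax at 37 C, 5% CO2. Growth inhibition was scored as reduced luminescence.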
Shiga toxin inh = inhibitors of Shiga toxin in Vero cells. Vero cells, Shiga toxin protein synthesis inhibition reporter. actives 9.2% (n = 290,000). inhibition, % at 38.7 µM; in the data active = inhibition mostly above about 28%, no sharp cut-off; inactive = mostly below about 43%; note: 0% is about no effect
An asterisk follows results filed as active; u = inconclusive; x = no result given; + = active, no number; [ ] = another dose, or the depositor's remark. This is a sample that favours compounds with a hit; in the whole collection about 21% have one here. Unless noted, calls come from the whole dose curve; as a rule, active = well fitted inhibition curve with a large enough effect; inconclusive = small, poorly fitted or top-dose-only effect, or another doubt; inactive = no such curve, though single readings can be large or run the other way.

SMILES	Pf growth 96h	CHX counter	Pf growth 48h	Shiga toxin inh
Cc1ccc(C(=O)COC(=O)CNC(=O)c2ccccc2)s1	18.1%	x	29.1%	x
O=C(Cc1nc2ccccc2[nH]1)c1ccc(Cl)cc1	u	23.3*	2.33µM*	62.2*
O=C(NCC1CCCO1)C1CC(=O)N(c2ccc(Cl)cc2)C1 (stereo not drawn)	-12.7%	-6.9	16.5%	-6.9
Cc1cc(C(=O)Nc2cc(C(F)(F)F)ccc2N2CCOCC2)no1	u	-2.9	u	-2.8
COc1ccc([C@@H]2[C@@H]3C(=O)N(C(C)(C)C)C(=O)[C@@H]3[C@]3(Cc4ccc(Cl)cc4)C(=O)N(c4cccc(C)c4)C(=O)N23)cc1	8.28µM*	-1.7	u	-6.7
CCN1CCc2c(C#N)c(N3CCCCC3)nc(NCc3ccccc3)c2C1	2.62µM*	-2.4	u	4.6
COc1ccc(-n2c(C)c([N+](=O)[O-])c3ccc(O)c(CN(C)C)c32)cc1	u	-6.3	0.828µM*	-11.6
CC1=NN(C(N)=S)C(=O)C1N=Nc1cccc(C)c1 (stereo not drawn)	u	21.6*	11.7µM*	23.8
COc1ccc(O)c(/C=N/NC(=O)c2ccc(CSc3nc(C)cc(C)n3)cc2)c1	u	61.2*	u	70.6*
COc1ccc(NC(=O)c2c(N)no[n+]2[O-])cc1	u	16.1*	48.3%	48.4
COc1ccc(O[C@H]2C=C[C@@H](c3ccccc3)O[C@@H]2COC(=O)CC/C(C)=N/O[C@@H](C)c2cc(-c3c(C)cc(C)cc3C)no2)cc1	2.94µM*	-2.8	u	-14.8
O=C(Nc1ccc2nc(-c3cccs3)c(-c3cccs3)nc2c1)NC1CC1	9.28µM*	4.3	x	22.4
O=C(/C=C/c1cccc([N+](=O)[O-])c1)c1ccco1	u	-1.4	32.9%	12.0
O=C(Nc1ccc(Cc2ccc(NC(=O)C3CC3)c(O)c2)cc1O)C1CC1	10.4µM*	-2.9	4.3%	-4.7
Cc1cc(NC(=O)CSc2nnc(-c3ccccc3)o2)no1	11.7µM*	-2.1	u	38.7
CC(=O)Nc1ccc(S(=O)(=O)Nc2ccc3c(c2)OCCO3)cc1Cl	12.8%	-1.6	7.0%	-6.9
CCOC(=O)C1CCCN(c2ncnc3c2[nH]c2cccc(OC)c23)C1 (stereo not drawn)	x	-0.3	11.7µM*	-15.8
N#CCSc1nnc(-c2sc3ccccc3c2Cl)o1	46.9%	42.1*	100.7%	60.9
Cn1c(=O)n(C)c2cc(NS(=O)(=O)c3cccs3)ccc21	u	7.9	17.4%	10.8
Cc1ccc(-c2cc(C(=O)NCc3ccco3)no2)cc1	-13.4%	27.5*	87.7%	43.3*
CN1CCN(c2ccc(NC(=O)CSc3nnnn3-c3ccccc3Cl)cc2)CC1	u	-0.6	u	-4.1
CCCCCC(=O)NC(=S)Nc1ccc2oc(=O)ccc2c1	13.1µM*	6.6	-12.5%	40.2
CCc1cc2c(SCC(=O)O)ncnc2s1	7.7%	5.3	3.7%	-16.6
Cc1cccn2c(=O)c3cc(S(=O)(=O)c4ccccc4)c(=N)n(Cc4ccco4)c3nc12	12.5%	11.4	u	0.2
COc1ccccc1-c1nn2c(-c3ccco3)nnc2s1	u	67.7*	x	112.5*
SMILES	Pf growth 96h	CHX counter	Pf growth 48h	Shiga toxin inh
Cc1cccc(-n2c(SCC(=O)N3CCC(C(=O)O)CC3)nc3ccccc3c2=O)c1C	2.7%	4.9	u	1.1
CCN1C=C(Cc2ccccc2C)C2=C(C1)C(c1ccccc1C)C(C#N)=C(N)O2 (stereo not drawn)	2.94µM*	4.2	x	3.3
Cc1ccc(SCc2nc(N)nc(Nc3ccccc3C)n2)c(C)c1	u	17.2	2.2%	47.3*
O=C(COC(=O)c1ccc(O)cc1O)NC(=O)NCc1ccccc1	u	x	-0.9%	x
O=C(N/N=C\c1cc([N+](=O)[O-])ccc1N1CCCC1)c1ccccn1	-17.9%	21.6*	u	48.5*
O=C(Nc1cc(S(=O)(=O)N2CCCCCC2)ccc1OCC(F)(F)F)C1CCC1	-15.5%	-4.6	-19.3%	-38.1
CC(C)c1nnc(NC(=O)c2nc(S(=O)(=O)Cc3ccccc3F)ncc2Cl)s1	92.1%	56.5*	17.8%	105.7*
OCc1c(OCc2cccc(F)c2)ccc2ccccc12	u	25.4*	54.7%	x
CC(=O)c1cccc(NC(=O)c2cc(-c3ccncc3)nc3ccccc23)c1	u	x	11.7µM*	x
CC(=O)c1cccc(NC(=O)NC2CC(=O)N(c3ccc4c(c3)OCCO4)C2)c1 (stereo not drawn)	-6.1%	x	-22.9%	x
N#Cc1c(N2CCCC(O)C2)nc(N)c2c(N)nc3c(c12)CC(=O)N3C12CC3CC(CC(C3)C1)C2 (stereo not drawn)	0.208µM*	4.1	u	15.9
CCOC(=O)C1CCCN(c2c(Nc3ccc(C)c(C)c3)c(=O)c2=O)C1 (stereo not drawn)	-16.5%	-2.3	8.28µM*	-8.1
CSCC[C@H](N)C(=O)N[C@@H](C)C(=O)NCC(=O)N[C@@H](CCCN=C(N)N)C(=O)N[C@@H](CO)C(=O)NCC(=O)N[C@@H](CC(=O)O)C(=O)N[C@@H](CO)C(=O)N[C@@H](CC(=O)O)C(=O)N[C@@H](CCC(=O)O)C(=O)N[C@@H](CC(=O)O)C(=O)N[C@@H](CC(C)C)C(=O)N[C@@H](CC(C)C)C(=O)N[C@@H](CCCCN)C(=O)N[C@@H](C)C(=O)N[C@H](C(=O)O)C(C)C	x	-8.0	x	-9.7
CCC12CCCN3CCc4c(n(c5ccccc45)C(O)(C(=O)OC)C1)C32 (stereo not drawn)	-5.7%	-1.7	-14.7%	12.6
Cc1cc(C)c(C)c(S(=O)(=O)N2CCC(C(=O)N3CCCCCCC3)CC2)c1C	u	1.8	-5.0%	-6.6
CC(NC(=O)c1cccnc1)C(=O)O (stereo not drawn)	114.8%[5.75 µM]	2.4	19.1%	0.2
Cc1ccccc1CC(=O)N1CCCC1	u	-6.9	-13.8%	-9.6
Cn1cc(C(=O)N/N=C/c2cccs2)c2ccccc21	u	39.1*	u	67.5*
O=C(N/N=C/c1[nH]c2ccccc2c1Cl)c1cccc(Br)c1	11.7µM*	6.8	u	11.6
Cc1ccc(N=Nc2c(C)[nH]n(-c3ccccc3)c2=O)cc1Br	8.4%	4.9	1.5%	16.9
COc1cc(/C=N/Nc2ccc(Cl)c(C(=O)O)c2)ccc1OC(=O)c1ccc(F)cc1	349.2%	13.3	115.3%	22.9
COc1ccc(C(=O)N2CCCC(CCC(=O)N3CCN(c4ccccn4)CC3)C2)cc1 (stereo not drawn)	-9.7%	-2.4	u	-2.7
O=C(NC(c1ccc(Cl)cc1)c1c(O)ccc2ccccc12)c1ccccc1 (stereo not drawn)	38.0%	33.2*	11.7µM*	-4.0
CCC(C)NC(=O)CSC1=Nc2ccccc2C2=NC(c3ccccc3)C(=O)N12 (stereo not drawn)	-9.0%	-5.7	x	-13.0
Cc1cccc(OCCCn2c(CO)nc3ccccc32)c1	24.4%	43.9*	37.2%	122.4*
O=C(CC1NCCNC1=O)Nc1ccc2c(c1)OCO2 (stereo not drawn)	4.8%	-1.8	x	-5.4
COCCCNC(=S)Nc1ccc(C)cc1[N+](=O)[O-]	8.8%	19.7*	-2.7%[5.75 µM]	55.0*
CC1Oc2ccccc2N(CC(=O)N2CCCC2)C1=O (stereo not drawn)	4.65µM*	-0.5	0.0%	-11.0
Cc1[nH]c(=O)c(C#N)cc1-c1csc(-c2ccccc2)n1	18.9%	-2.8	x	-8.0

Bioassay records: PubChem, National Center for Advancing Translational Sciences (NCATS)
